From PubChem
Mcl-1 Bim block – disrupts Bim peptide binding to human Mcl-1. Q07820. inhibition, % at 10 µM. Bead-based flow cytometry, Bim peptide-Mcl-1 binding. AID 1009. 190,000 compounds, 0.1% hits; in the data active means inhibition above about 40%;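 further: 0% = no compound tracer wells and 100% = peptide blocker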
Target sequence (Q07820 whole entry, looked up): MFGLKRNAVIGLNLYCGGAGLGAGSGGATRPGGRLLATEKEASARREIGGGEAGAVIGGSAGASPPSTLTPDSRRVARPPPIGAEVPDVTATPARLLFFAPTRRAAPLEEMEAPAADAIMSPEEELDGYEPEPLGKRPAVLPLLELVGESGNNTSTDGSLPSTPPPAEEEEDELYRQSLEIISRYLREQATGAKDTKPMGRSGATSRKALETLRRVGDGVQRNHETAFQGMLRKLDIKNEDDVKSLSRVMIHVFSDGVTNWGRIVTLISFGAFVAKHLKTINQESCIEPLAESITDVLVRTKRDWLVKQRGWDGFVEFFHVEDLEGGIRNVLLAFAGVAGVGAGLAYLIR
14-3-3 Bad PPI – disrupts binding of bovine 14-3-3 zeta to phospho-Bad peptide; 220,000 compounds, 0.71% hits; AID 781; TR-FRET 14-3-3zeta/Dy647-pBad peptide displacement, 1 h; inhibition, % at 21.7 µM;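 active means inhibition above about 70%, limit read from the data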;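 further: 0% = full 14-3-3 plus peptide FRET controls and 100% = background without 14-3-3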
p47phox inh – p47phox (human) inhibition; 220,000 compounds, 0.53% hits; AID 1274; P14598; inhibition, % at 24.7 µM; p47phox/p22phox peptide binding, fluorescence polarization, 2 h;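 active means inhibition above about 30%, limit read from the data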;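 further: 0% = p47phox with labelled peptide and 100% = labelled peptide alone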
Mcl1-Bid inh – disrupts binding of human Mcl-1 to Bid peptide | TR-FRET Mcl-1/Bid-Dy647 peptide binding, 1536-well | inhibition, % at 21.7 µM | 220,000 compounds, 0.97% hits | AID 1021;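 active means compounds that cut the binding signal by more than half at the single screening dose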;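 further: His-tagged Mcl-1 with europium anti-His antibody binding Bid BH3 peptide; 0% = Mcl-1 plus peptide wells and 100% = peptide-only wells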
Mcl1-Noxa inh – Mcl-1/Noxa interaction inhibition; TR-FRET Mcl-1/Noxa peptide binding, 2 h; Q07820; 220,000 compounds, 1.5% hits; inhibition, % at 21.7 µM;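 active means compounds that cut the protein-peptide binding signal by more than 50% relative to plate controls in a single-dose test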;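 further: His-tagged Mcl-1 with rhodamine Noxa BH3 peptide and terbium anti-His antibody; 0% = Mcl-1 plus Noxa peptide wells and 100% = peptide-only wells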
Numbers without * were called inactive; [ ] = another dose, or the depositor's remark. Compounds with a hit are over-represented: about 3.1% of the library has one in this group of screens.

CCOc1ncccc1C(=O)Nc1cccc(Cl)c1Cl was read as Mcl-1 Bim block 1, 14-3-3 Bad PPI 4, p47phox inh -11, Mcl1-Bid inh -11 and Mcl1-Noxa inh -6.
Screening S=c1sc(SCCOc2ccccc2)nn1-c1ccccc1 returned Mcl-1 Bim block -5, 14-3-3 Bad PPI -12, p47phox inh -9, Mcl1-Bid inh -9 and Mcl1-Noxa inh 8.
COc1ccccc1C(=O)NC(=S)NNC(=O)c1sc2ccccc2c1Cl was read as Mcl-1 Bim block -2, 14-3-3 Bad PPI 38, p47phox inh 27, Mcl1-Bid inh 73* and Mcl1-Noxa inh 48.
For O=c1[nH]sc2ccccc12 the results were Mcl-1 Bim block -5, 14-3-3 Bad PPI 1, p47phox inh 5, Mcl1-Bid inh -65 and Mcl1-Noxa inh 13.
`O=C(Nc1ccc(NC(=O)c2ccccn2)cc1)C(=O)Nc1ccc2c(c1)OCCO2` gave Mcl-1 Bim block 0, 14-3-3 Bad PPI 43, p47phox inh -47, Mcl1-Bid inh 34 and Mcl1-Noxa inh 54*.
`COc1ccc2cc3cc(C(=O)Nc4ccc5c(c4)OCCO5)oc3nc2c1` gave Mcl-1 Bim block -4, 14-3-3 Bad PPI 65, p47phox inh 32*, Mcl1-Bid inh -27 and Mcl1-Noxa inh 9.
For C#CCOCCOCCOCCNc1nc(N2CCN(C(=O)C([C@@H](C)CC)n3cc(C(N)CC(C)C)nn3)CC2)nc(N2CCN(C(=O)[C@H](CCC(=O)O)n3cc(C(N)CC(C)C)nn3)CC2)n1 (stereo partly drawn) the results were Mcl-1 Bim block 0, 14-3-3 Bad PPI 14, Mcl1-Bid inh 3 and Mcl1-Noxa inh -12.
Screening CCOC(=O)CCC(=O)Nc1ccc(S(=O)(=O)N2CCC(C)CC2)cc1 returned Mcl-1 Bim block 0, 14-3-3 Bad PPI 0, p47phox inh 31*, Mcl1-Bid inh 0 and Mcl1-Noxa inh 5.
`CSC1=N/C(=C\c2ccccc2Cl)C(=O)N1N(C)C` gave 14-3-3 Bad PPI 3, p47phox inh -8, Mcl1-Bid inh -6 and Mcl1-Noxa inh -7.
Cc1ccccc1CCN(C(=O)Cn1nnc2ccccc21)C(C(=O)NCC1CCCO1)c1nc2ccccc2n1C (stereo not drawn) was read as Mcl-1 Bim block -4, 14-3-3 Bad PPI 2, p47phox inh 45*, Mcl1-Bid inh 17 and Mcl1-Noxa inh 0.
Cc1[nH]c2ccccc2c1C(c1ccccn1)N1CCC(C(N)=O)CC1 (stereo not drawn) was read as Mcl-1 Bim block -1, 14-3-3 Bad PPI 4, p47phox inh 14, Mcl1-Bid inh 17 and Mcl1-Noxa inh 57*.
CCN(CC)c1ccc(N=Cc2c(C)[nH]c3ccccc23)cc1 was read as Mcl-1 Bim block -4, 14-3-3 Bad PPI -6, p47phox inh -6, Mcl1-Bid inh -102 and Mcl1-Noxa inh 61*.
`Nc1nnc(CC(=O)N/N=C/c2cccc([N+](=O)[O-])c2)s1` gave Mcl-1 Bim block -2, p47phox inh -7, Mcl1-Bid inh -43 and Mcl1-Noxa inh 19.
For Cc1ccc2nc(Cl)c(/C=N/NC(=O)c3ccccc3O)cc2c1 the results were Mcl-1 Bim block 0, 14-3-3 Bad PPI -11, p47phox inh -40, Mcl1-Bid inh -71 and Mcl1-Noxa inh 21.
COc1ccc(N(C(=O)C(C)C)S(=O)(=O)c2cccc3cccnc23)cc1 was read as Mcl-1 Bim block -2, 14-3-3 Bad PPI 1, p47phox inh 59*, Mcl1-Bid inh -11 and Mcl1-Noxa inh -4.
`Cc1oc(-c2ccccc2)[n+]([O-])c1C` gave Mcl-1 Bim block -1.
Screening COc1ccc(CC(=O)NC(C)c2nnc(SCCOc3ccc(OC)cc3)n2C)cc1 (stereo not drawn) returned Mcl-1 Bim block -5, 14-3-3 Bad PPI -7, p47phox inh -5, Mcl1-Bid inh -9 and Mcl1-Noxa inh 2.
`COc1ccc(CN2C(=O)CN=C2Nc2cccc(C)c2C)cc1` gave Mcl-1 Bim block -1, 14-3-3 Bad PPI 82*, p47phox inh -14, Mcl1-Bid inh -10 and Mcl1-Noxa inh 23.
NNC(=S)Nc1cccc(-c2n[nH]c(=S)o2)c1 was read as 14-3-3 Bad PPI -1, p47phox inh -16, Mcl1-Bid inh -70 and Mcl1-Noxa inh 0.
For c1ccc2c(N3CCOCC3)nc(-c3ccncc3)nc2c1 the results were Mcl-1 Bim block -10, 14-3-3 Bad PPI 5, p47phox inh -17, Mcl1-Bid inh 12 and Mcl1-Noxa inh 7.
